# The campaign covered roughly 1,900 compounds. About 250 (13%) were called active. Another 4% or so got no clear call; they are omitted. A selection follows. Potency and affinity values are given separately. A number with no mark means an inactive call.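 Rule for the calls: active = fitted curve reaches 40% rescue activity at or below the top valid dose, in every test run; inconclusive = test runs disagree, some active and some inactive; inactive = every run misses the threshold or moves the wrong way.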
# Assay: suppressors of statin myotoxicity in myotubes, dose response, cell-based, C2C12 myotubes, ATP luminescence, cherry pick (AID 624405);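 note: myotubes are challenged with simvastatin at 10 µM to lower ATP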
# Conditions: C2C12 myotubes + simvastatin, 48 h, scaled: DMSO wells 0, geranylgeraniol wells 100; series mostly up to 19.5 µM; rescue activity (ATP increase): at the top concentration
row,Compound,rescue activity (ATP increase)
1,C=CCOc1ccc(/C(CC)=N/O)cc1OC,-3.5%
2,CS(=O)(=O)N(CC(=O)NCc1ccco1)c1ccc(OCc2ccccc2)cc1,23.1%
3,COc1cccc(NC(=O)N(C)C[C@H]2Oc3ncc(C#Cc4ccc(F)cc4)cc3C(=O)N([C@@H](C)CO)C[C@@H]2C)c1,19.9%
4,N#C[C@H]1[C@H](c2ccc(-c3ccc(F)cc3)cc2)[C@@H](CO)N1C(=O)Cc1ccccc1,32.6%
5,CC(C)NC(=O)N1[C@@H](C#N)[C@H](c2ccc(-c3ccc(F)cc3)cc2)[C@@H]1CO,23.1% [at 21 µM]
6,CC(C)NC(=O)N1[C@H](C#N)[C@@H](c2ccc(-c3ccc(F)cc3)cc2)[C@@H]1CO,32.4% [at 21 µM]
7,COc1ccc(CC(=O)NC(CC(=O)O)c2cccc([N+](=O)[O-])c2)cc1 (stereo not drawn),36.5%
8,COc1ccc(-c2ccc([C@H]3[C@@H](C#N)N(C(=O)NC4CCCCC4)[C@@H]3CO)cc2)cc1,39%
9,CC(C)NC(=O)N1[C@H](CO)[C@@H](c2ccc(-c3ccc(F)cc3)cc2)[C@@H]1C#N,37.9%
10,N#Cc1ccc(Oc2ccc(/C=N/O)cn2)cc1,32.7%
11,COc1ccc(N2CCN(C(=O)COc3ccc4c(C)cc(=O)oc4c3C)CC2)cc1,-26.7%
12,C[C@H]1CN([C@@H](C)CO)C(=O)c2cc(NS(=O)(=O)c3ccc(Cl)cc3)ccc2O[C@H]1CN(C)S(=O)(=O)c1cccs1,33.6%
13,C[C@@H]1CN([C@@H](C)CO)C(=O)c2cc(NC(=O)Nc3ccc(F)cc3)ccc2O[C@@H](C)CCCCO[C@@H]1CN(C)S(=O)(=O)c1cccs1,6.85%
14,COCCCn1cnc2c(c1=O)c1nc3ccccc3nc1n2-c1ccccc1,38.6%
15,C[C@@H]1CN([C@@H](C)CO)C(=O)Cc2cc(NC(=O)Cn3cnnn3)ccc2O[C@H]1CN(C)Cc1ccc(Oc2ccccc2)cc1,-3.67%
16,COc1ccc(N2Nc3n[nH]c(N)c3N2)cc1,9.38%
17,C[C@@H]1CCCCO[C@H](CN(C)Cc2ccc(C(F)(F)F)cc2)[C@H](C)CN([C@@H](C)CO)C(=O)c2cc(NC(=O)c3ccncc3)ccc2O1,1.14%
18,O=C(NC1CCN(C(=O)NCc2ccccc2)CC1)c1ccco1,12.3%
19,COc1ccc(-c2cnc3c(c2)C(=O)N([C@H](C)CO)C[C@H](C)[C@H](CN(C)S(=O)(=O)c2ccc(C)cc2)O3)cc1,29.7%
20,Cc1noc(C)c1NC(=O)Nc1ccc2c(c1)CC(=O)N([C@H](C)CO)C[C@@H](C)[C@@H](CN(C)Cc1ccc(Cl)c(Cl)c1)O2,35.3%
21,O=CN1CCC(=O)N(Cc2ccccc2)c2ccccc21,-9.7%
22,COc1cc(NC(=O)c2ccccc2)c(OC)cc1Cl,-8.34%
23,Cc1cccc(NC(=O)c2ccc(OC3CSC3)cc2)c1,-47.3%
24,COc1ccc(C2NC(C(=O)O)Cc3c2[nH]c2ccccc32)cc1OC (stereo not drawn),2.94%
25,O=C1C[C@@H]2c3c(cccc3CN1Cc1ccc(Br)cc1)C[C@@H](O)[C@H]2O,24.6%
26,O=C1C[C@@H]2c3c(cccc3CN1Cc1ccc(Cl)cc1)C[C@@H](O)[C@H]2O,14.1%

row,Compound,rescue activity (ATP increase)
1,COc1ccc(CN2[C@H](CO)[C@H]3c4ccccc4N(C(=O)c4ccccc4)C[C@H]32)cc1,21.3%
2,O=C(CSc1nc2ccccc2[nH]1)Nc1ccc2c(c1)OCCO2,-4.52%
3,CCOc1ccc(NC(=O)CN(Cc2ccccc2)S(C)(=O)=O)cc1,-3.7%
4,CCOC(=O)Cc1nnc(NC(=O)COc2ccc(OC)cc2)s1,-12.6%
5,Cc1cccc(Nc2nc(CC(=O)O)cs2)c1,-21.3%
6,C[C@@H]1CN([C@H](C)CO)C(=O)c2cc(C3=CCCCC3)cnc2O[C@@H]1CN(C)C(=O)c1ccccn1,5.53%
7,C[C@H]1CN([C@@H](C)CO)C(=O)c2cc(NC(=O)Cc3cn(C)c4ccccc34)ccc2O[C@@H]1CN(C)S(=O)(=O)c1cccs1,15.3%
8,Cc1cc(C)nc(N2CCCC(C(=O)NCc3cccs3)C2)n1 (stereo not drawn),-1.73%
9,S=C(NCc1ccc(Cl)cc1)Nc1ccccc1,12%
10,COc1ccc(S(=O)(=O)Nc2ccc3c(c2)CC(=O)N([C@H](C)CO)C[C@H](C)[C@@H](CN(C)Cc2ccc(C(F)(F)F)cc2)O3)cc1,26.2%
11,Cn1c(-c2sc3cc(C(F)(F)F)cnc3c2-c2cccnc2)n[nH]c1=S,32.8%
12,CC1(C)CC(C(=O)Nc2nccs2)CCO1 (stereo not drawn),0.246%
13,C[C@@H]1CN([C@@H](C)CO)C(=O)c2cc(NS(=O)(=O)c3cccs3)ccc2O[C@H]1CN(C)S(=O)(=O)c1ccc(Cl)cc1,10.6% [at 21 µM]
14,COc1ccc(OC)c(S(=O)(=O)Nc2ccccc2C)c1,1.7%
15,CCCOn1nnnc1-c1ccccc1,36.3%
16,C[C@@H]1CCCCO[C@H](CN(C)C(=O)Nc2cccc3ccccc23)[C@H](C)CN([C@@H](C)CO)C(=O)c2cc(NS(=O)(=O)c3ccc(Cl)cc3)ccc2O1,9.78%
17,CC1CCN(c2ncnc3c2cnn3Cc2ccc(Cl)cc2)CC1,30.3%
18,C[C@H]1CN([C@@H](C)CO)C(=O)c2cc(C3=CCCCC3)cnc2O[C@@H]1CN(C)Cc1ccccc1F,14.8%
19,COc1ccccc1OCCNC1CCCC1,13%
20,C[C@@H]1CN([C@H](C)CO)C(=O)Cc2cc(NS(=O)(=O)c3cn(C)cn3)ccc2O[C@@H]1CN(C)Cc1ccc(-c2ccccc2)cc1,26.4%
21,CCOC(=O)c1nn(-c2cccc(Cl)c2)c(C)c1C(C)=O,17.9%
22,O=C(Cn1cnc2c(cnn2-c2ccccc2)c1=O)c1ccc(Cl)cc1,30.3%
23,COc1ccc(NC(=O)Nc2cccc3c2O[C@@H](CN(C)C(=O)Nc2cccc4ccccc24)[C@@H](C)CN([C@H](C)CO)C3=O)cc1,4.56%
24,C[C@@H]1CN([C@@H](C)CO)C(=O)c2cc(N(C)C)ccc2O[C@H]1CN(C)Cc1ccc(-c2ccccc2)cc1,9.05% [at 21 µM]
25,Oc1ccccc1/C=N/c1c(-c2ccco2)nc2ccccn12,-96%
26,CC(c1nc2ccccc2c(=O)[nH]1)N1CCN(C)CC1 (stereo not drawn),-6.72%

row,Compound,rescue activity (ATP increase)
1,C[C@H]1CN([C@@H](C)CO)C(=O)c2cc(NS(=O)(=O)c3cccs3)ccc2O[C@H]1CN(C)Cc1ccc(Cl)c(Cl)c1,0.067%
2,O=C(NCc1ccco1)C1CCCN(S(=O)(=O)c2ccccc2)C1 (stereo not drawn),12.2%
3,O=C(Nc1ccc(S(=O)(=O)N2CCCCC2)cc1)c1ccco1,-19.1%
4,C[C@H]1CN([C@@H](C)CO)C(=O)c2cc(NC(=O)Cc3cn(C)c4ccccc34)ccc2O[C@@H]1CN(C)Cc1ccc(C(F)(F)F)cc1,21.4%
5,C[C@@H]1CN([C@H](C)CO)C(=O)c2cc(NC(=O)Cc3cn(C)c4ccccc34)ccc2O[C@H]1CN(C)Cc1ccc(-c2ccccc2)cc1,24.7%
6,C[C@H](CO)N1C[C@H](C)[C@H](CN(C)Cc2ccc(C(=O)Nc3ccccc3N)cc2)Oc2ccc(NC(=O)Cn3cnnn3)cc2C1=O,35.1% [at 21 µM]
7,CC(=O)N(C)c1ccc(OCC(O)COc2ccc(N(C)C(C)=O)cc2)cc1,4.59%
8,Cc1cccc(NC(=O)C2CCCN(S(=O)(=O)c3cccc4nsnc34)C2)n1 (stereo not drawn),20.1%
9,CN(C(=O)c1ccc(NC(=O)Cc2ccc(NC(=O)C3CCN(C(=O)CCc4ccccc4)CC3)cc2)cc1)C1CC1,11.6%
10,CCCc1cc(Nc2c(C)n(C)n(-c3ccccc3)c2=O)n2c(nc3ccccc32)c1C#N,2.07%
11,Cc1ccc(S(=O)(=O)Nc2cccc3c2O[C@@H](CN(C)Cc2ccc(C(F)(F)F)cc2)[C@H](C)CN([C@H](C)CO)C3=O)cc1,33.9%
12,C[C@@H]1CCCCO[C@@H](CN(C)S(=O)(=O)c2ccc(Cl)cc2)[C@H](C)CN([C@H](C)CO)C(=O)c2cc(NS(C)(=O)=O)ccc2O1,-1.19%
13,O=C(Nc1ccc(NC(=O)c2ccco2)nc1)c1ccccn1,-75.5%
14,COc1ccc(NC(=O)Nc2ccc3c(c2)C(=O)N([C@@H](C)CO)C[C@@H](C)[C@H](CN(C)Cc2ccc(C(F)(F)F)cc2)OCCCC[C@H](C)O3)cc1,-26%
15,O=C(NCC12CC3CC(CC(C3)C1)C2)c1nn2c(c1Cl)NC(c1ccco1)CC2C(F)(F)F (stereo not drawn),2.04%
16,COc1ccc(NC(=O)Nc2ccc3c(c2)C(=O)N([C@H](C)CO)C[C@H](C)[C@@H](CN(C)Cc2ccc(C(F)(F)F)cc2)OCCCC[C@@H](C)O3)cc1,-5.5%
17,COc1ccc(NC(=O)N(C)C[C@H]2Oc3c(NC(=O)Nc4cccc5ccccc45)cccc3C(=O)N([C@H](C)CO)C[C@H]2C)cc1,-7.61%
18,Cc1noc(C)c1S(=O)(=O)N(C)C[C@H]1Oc2ccc(NC(=O)Nc3cccc4ccccc34)cc2CC(=O)N([C@H](C)CO)C[C@@H]1C,4.95%
19,COc1ccccc1N1CCN(Cc2nc3ccsc3c(=O)[nH]2)CC1,-27.8%
20,CN1CCN(C2=Cc3ccccc3Sc3cc(F)ccc32)CC1,-37.4%
21,Cc1noc(C)c1S(=O)(=O)Nc1ccc2c(c1)CC(=O)N([C@@H](C)CO)C[C@@H](C)[C@H](CN(C)Cc1ccc(-c3ccccc3)cc1)O2,27.5%
22,Cc1noc(C)c1S(=O)(=O)Nc1ccc2c(c1)CC(=O)N([C@H](C)CO)C[C@@H](C)[C@H](CN(C)Cc1ccc(Cl)c(Cl)c1)O2,37.4%
23,Cc1noc(C)c1S(=O)(=O)Nc1ccc2c(c1)CC(=O)N([C@H](C)CO)C[C@@H](C)[C@@H](CN(C)Cc1ccc(Cl)c(Cl)c1)O2,25.4% [at 21 µM]
24,Cc1noc(C)c1S(=O)(=O)Nc1ccc2c(c1)CC(=O)N([C@H](C)CO)C[C@@H](C)[C@@H](CN(C)Cc1ccc(C(F)(F)F)cc1)O2,27.1%
25,Cc1noc(C)c1S(=O)(=O)Nc1ccc2c(c1)CC(=O)N([C@@H](C)CO)C[C@H](C)[C@@H](CN(C)Cc1ccc(Cl)c(Cl)c1)O2,-10.4% [at 21 µM]
26,Cc1noc(C)c1S(=O)(=O)Nc1ccc2c(c1)CC(=O)N([C@H](C)CO)C[C@H](C)[C@@H](CN(C)Cc1ccc(Cl)c(Cl)c1)O2,31.6%
